# Measured values taken from publication PMC7862700, “An all-to-all approach to the identification of sequence-specific readers for epigenetic DNA modifications on cytosine”.
# What was measured:
# Assay in all cases: DAPPL (digital affinity profiling via proximity ligation, sequencing); 10 mM Tris-HCl pH 7.5, 50 mM NaCl, 1 mM DTT, 4% glycerol, room temperature, 30 min; GST-TFs on glutathione beads, 16-mer random dsDNA library, 0.1% formaldehyde crosslink after washing; high values mean tight binding
# Settings in all cases: protein: recombinant; tags: N-terminal GST; dsDNA, one strand shown
# FLI1 = target: T1, FLI1 (Homo sapiens, UniProt Q01543 1-452)
# T1 sequence: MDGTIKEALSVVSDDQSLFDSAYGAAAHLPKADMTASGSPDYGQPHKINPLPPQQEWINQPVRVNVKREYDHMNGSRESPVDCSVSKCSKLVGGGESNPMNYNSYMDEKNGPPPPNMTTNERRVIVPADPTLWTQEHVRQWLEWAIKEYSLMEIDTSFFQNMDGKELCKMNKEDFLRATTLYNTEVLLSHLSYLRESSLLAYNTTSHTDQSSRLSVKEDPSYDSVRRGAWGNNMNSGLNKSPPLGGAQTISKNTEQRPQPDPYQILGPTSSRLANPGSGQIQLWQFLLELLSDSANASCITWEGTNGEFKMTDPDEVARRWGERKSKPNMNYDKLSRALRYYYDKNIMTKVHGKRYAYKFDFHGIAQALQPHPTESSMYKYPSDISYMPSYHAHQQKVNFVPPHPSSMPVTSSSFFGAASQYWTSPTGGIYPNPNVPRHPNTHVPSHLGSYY
# Outline: (§1)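 Sequencing on an Illumina NextSeq500 followed washing, crosslinking with 0.1% formaldehyde, proximity ligation (BsaI/T4 ligase, 1 h, 37 °C) and PCR amplification of pools that had been incubated for 30 min at room temperature with 200 nmole of a random double-stranded 16-mer DNA library in Tris/NaCl/DTT/glycerol buffer. Each pool held DNA-barcoded human transcription factors, expressed in yeast as GST fusions and captured on glutathione beads, plus a tag-only sample. Binding signal is a hexamer's read frequency for a factor divided by its frequency in the tag-only sample.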
# ELK1 = target: T2, ELK1 (Homo sapiens, UniProt P19419 1-428)
# T2 sequence: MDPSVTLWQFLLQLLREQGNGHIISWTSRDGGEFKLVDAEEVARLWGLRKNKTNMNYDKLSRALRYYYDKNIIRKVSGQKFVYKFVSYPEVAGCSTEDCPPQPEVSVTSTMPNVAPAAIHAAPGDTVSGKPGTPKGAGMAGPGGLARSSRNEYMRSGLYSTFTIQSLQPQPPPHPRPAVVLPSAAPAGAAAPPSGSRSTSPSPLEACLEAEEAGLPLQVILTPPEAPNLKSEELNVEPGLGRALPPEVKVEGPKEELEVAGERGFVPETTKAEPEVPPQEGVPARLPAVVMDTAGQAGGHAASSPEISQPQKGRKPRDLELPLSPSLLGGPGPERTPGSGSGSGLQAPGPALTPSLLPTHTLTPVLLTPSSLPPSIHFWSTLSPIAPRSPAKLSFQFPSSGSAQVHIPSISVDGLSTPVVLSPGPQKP
# Outline: as §1
# GABPA = target: T3, GABPA (Homo sapiens, UniProt Q06546 1-454)
# T3 sequence: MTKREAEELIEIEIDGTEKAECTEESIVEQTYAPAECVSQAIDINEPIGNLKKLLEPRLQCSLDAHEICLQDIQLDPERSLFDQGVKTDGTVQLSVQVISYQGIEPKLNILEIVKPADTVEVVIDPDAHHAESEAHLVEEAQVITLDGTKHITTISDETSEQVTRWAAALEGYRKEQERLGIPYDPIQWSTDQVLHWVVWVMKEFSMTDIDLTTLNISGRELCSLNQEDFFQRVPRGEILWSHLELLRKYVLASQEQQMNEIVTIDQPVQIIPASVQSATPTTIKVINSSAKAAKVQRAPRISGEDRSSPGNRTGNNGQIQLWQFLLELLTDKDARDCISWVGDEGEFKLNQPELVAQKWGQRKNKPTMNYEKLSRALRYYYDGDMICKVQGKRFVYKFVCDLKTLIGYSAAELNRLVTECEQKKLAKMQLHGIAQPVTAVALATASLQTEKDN
# Outline: as §1
# ERG = target: T4, ERG (Homo sapiens, UniProt P11308 1-479)
# T4 sequence: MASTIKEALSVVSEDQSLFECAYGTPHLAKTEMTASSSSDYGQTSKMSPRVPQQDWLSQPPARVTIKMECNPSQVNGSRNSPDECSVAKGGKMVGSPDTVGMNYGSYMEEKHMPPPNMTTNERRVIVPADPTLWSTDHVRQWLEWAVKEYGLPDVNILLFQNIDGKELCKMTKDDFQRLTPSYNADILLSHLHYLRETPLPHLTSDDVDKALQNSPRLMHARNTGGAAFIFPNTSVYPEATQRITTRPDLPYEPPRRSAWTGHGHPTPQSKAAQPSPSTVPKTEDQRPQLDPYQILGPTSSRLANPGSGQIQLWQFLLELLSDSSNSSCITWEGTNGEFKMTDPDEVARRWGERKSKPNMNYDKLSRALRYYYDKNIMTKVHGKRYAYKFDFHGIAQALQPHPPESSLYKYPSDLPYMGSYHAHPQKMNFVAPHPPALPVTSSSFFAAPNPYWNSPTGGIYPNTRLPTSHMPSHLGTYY
# Outline: as §1
# ELF1 = ELF1 (Homo sapiens, UniProt P32519 1-619)
# ELF1, sequence (P32519 whole entry): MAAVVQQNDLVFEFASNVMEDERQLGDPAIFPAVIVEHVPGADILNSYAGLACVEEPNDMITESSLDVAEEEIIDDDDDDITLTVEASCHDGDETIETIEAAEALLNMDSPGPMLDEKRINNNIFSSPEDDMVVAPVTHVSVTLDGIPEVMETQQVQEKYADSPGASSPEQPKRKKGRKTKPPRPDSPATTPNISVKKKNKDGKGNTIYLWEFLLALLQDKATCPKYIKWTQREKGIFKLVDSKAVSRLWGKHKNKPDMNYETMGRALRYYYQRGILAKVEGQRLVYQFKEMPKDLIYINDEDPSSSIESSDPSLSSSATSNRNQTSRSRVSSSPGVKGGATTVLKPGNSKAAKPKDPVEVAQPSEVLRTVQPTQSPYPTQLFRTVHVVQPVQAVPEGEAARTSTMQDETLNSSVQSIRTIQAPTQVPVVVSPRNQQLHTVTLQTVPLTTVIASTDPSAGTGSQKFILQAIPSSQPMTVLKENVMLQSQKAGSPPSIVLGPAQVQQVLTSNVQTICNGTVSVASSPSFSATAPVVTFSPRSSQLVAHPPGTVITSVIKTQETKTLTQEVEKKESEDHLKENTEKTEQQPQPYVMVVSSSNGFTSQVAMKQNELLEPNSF
# Outline: as §1
# EHF = target: T5, EHF (Homo sapiens, UniProt Q9NZC4 1-300)
# T5 sequence: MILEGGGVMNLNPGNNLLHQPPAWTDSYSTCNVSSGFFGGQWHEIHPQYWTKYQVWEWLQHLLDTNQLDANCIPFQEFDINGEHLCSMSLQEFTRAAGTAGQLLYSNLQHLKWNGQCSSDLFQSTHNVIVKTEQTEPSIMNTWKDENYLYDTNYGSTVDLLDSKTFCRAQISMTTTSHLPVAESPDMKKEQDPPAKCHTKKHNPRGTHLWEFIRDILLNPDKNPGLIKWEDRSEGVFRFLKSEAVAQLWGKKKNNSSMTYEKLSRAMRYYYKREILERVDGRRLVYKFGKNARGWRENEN
# Outline: as §1
# SPI1 = SPI1 (Homo sapiens, UniProt P17947 1-270)
# Outline: as §1
# SPIB = SPIB (Homo sapiens, UniProt Q01892 1-262)
# SPIB, sequence (Q01892 whole entry): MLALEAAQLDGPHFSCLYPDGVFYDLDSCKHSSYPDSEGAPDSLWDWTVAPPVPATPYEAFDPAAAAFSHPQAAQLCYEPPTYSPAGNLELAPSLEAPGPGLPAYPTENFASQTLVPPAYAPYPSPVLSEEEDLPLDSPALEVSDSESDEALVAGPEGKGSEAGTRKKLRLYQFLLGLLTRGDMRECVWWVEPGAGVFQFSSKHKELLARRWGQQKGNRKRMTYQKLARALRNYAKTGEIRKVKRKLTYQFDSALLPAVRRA
# Outline: as §1
# ELK3 = target: T6, ELK3 (Homo sapiens, UniProt P41970 1-407)
# T6 sequence: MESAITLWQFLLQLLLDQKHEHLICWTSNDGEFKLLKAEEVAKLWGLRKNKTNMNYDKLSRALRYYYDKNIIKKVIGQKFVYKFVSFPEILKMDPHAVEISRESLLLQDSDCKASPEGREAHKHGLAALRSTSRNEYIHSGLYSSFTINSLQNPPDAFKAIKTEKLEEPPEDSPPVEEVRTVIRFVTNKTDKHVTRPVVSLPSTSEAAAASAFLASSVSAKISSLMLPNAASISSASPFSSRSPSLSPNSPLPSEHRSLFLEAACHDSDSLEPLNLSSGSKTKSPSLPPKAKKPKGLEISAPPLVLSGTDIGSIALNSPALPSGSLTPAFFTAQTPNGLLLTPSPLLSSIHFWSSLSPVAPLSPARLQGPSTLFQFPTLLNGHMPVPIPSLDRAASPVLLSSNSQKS
# Outline: as §1
Sequence,binding signal (FLI1),binding signal (ELK1),binding signal (GABPA),binding signal (ERG),binding signal (ELF1),binding signal (EHF),binding signal (SPI1),binding signal (SPIB),binding signal (ELK3)
ATACGC,"1.09 fold enrichment (6-mer frequency, TF over GST control)","1.14 fold enrichment (6-mer frequency, TF over GST control)","1.2 fold enrichment (6-mer frequency, TF over GST control)","1.13 fold enrichment (6-mer frequency, TF over GST control)","1.17 fold enrichment (6-mer frequency, TF over GST control)","1.11 fold enrichment (6-mer frequency, TF over GST control)","1.08 fold enrichment (6-mer frequency, TF over GST control)","1.19 fold enrichment (6-mer frequency, TF over GST control)","1.18 fold enrichment (6-mer frequency, TF over GST control)"
TACACG,"1.13 fold enrichment (6-mer frequency, TF over GST control)","1.11 fold enrichment (6-mer frequency, TF over GST control)","1.19 fold enrichment (6-mer frequency, TF over GST control)","1.1 fold enrichment (6-mer frequency, TF over GST control)","1.16 fold enrichment (6-mer frequency, TF over GST control)","1.1 fold enrichment (6-mer frequency, TF over GST control)","1.07 fold enrichment (6-mer frequency, TF over GST control)","1.16 fold enrichment (6-mer frequency, TF over GST control)","1.19 fold enrichment (6-mer frequency, TF over GST control)"
CTTTTA,"1.41 fold enrichment (6-mer frequency, TF over GST control)","1.28 fold enrichment (6-mer frequency, TF over GST control)","1.41 fold enrichment (6-mer frequency, TF over GST control)","1.28 fold enrichment (6-mer frequency, TF over GST control)","1.29 fold enrichment (6-mer frequency, TF over GST control)","1.28 fold enrichment (6-mer frequency, TF over GST control)","1.4 fold enrichment (6-mer frequency, TF over GST control)","1.35 fold enrichment (6-mer frequency, TF over GST control)","1.4 fold enrichment (6-mer frequency, TF over GST control)"
GTCCCT,"1.15 fold enrichment (6-mer frequency, TF over GST control)","1.29 fold enrichment (6-mer frequency, TF over GST control)","1.2 fold enrichment (6-mer frequency, TF over GST control)","1.24 fold enrichment (6-mer frequency, TF over GST control)","1.28 fold enrichment (6-mer frequency, TF over GST control)","1.27 fold enrichment (6-mer frequency, TF over GST control)","1.38 fold enrichment (6-mer frequency, TF over GST control)","1.18 fold enrichment (6-mer frequency, TF over GST control)","1.16 fold enrichment (6-mer frequency, TF over GST control)"
CAAACT,"1.18 fold enrichment (6-mer frequency, TF over GST control)","1.14 fold enrichment (6-mer frequency, TF over GST control)","1.21 fold enrichment (6-mer frequency, TF over GST control)","1.12 fold enrichment (6-mer frequency, TF over GST control)","1.17 fold enrichment (6-mer frequency, TF over GST control)","1.15 fold enrichment (6-mer frequency, TF over GST control)","1.12 fold enrichment (6-mer frequency, TF over GST control)","1.14 fold enrichment (6-mer frequency, TF over GST control)","1.23 fold enrichment (6-mer frequency, TF over GST control)"
TACCGG,"1.52 fold enrichment (6-mer frequency, TF over GST control)","1.55 fold enrichment (6-mer frequency, TF over GST control)","1.52 fold enrichment (6-mer frequency, TF over GST control)","1.77 fold enrichment (6-mer frequency, TF over GST control)","1.53 fold enrichment (6-mer frequency, TF over GST control)","1.67 fold enrichment (6-mer frequency, TF over GST control)","1.43 fold enrichment (6-mer frequency, TF over GST control)","1.61 fold enrichment (6-mer frequency, TF over GST control)","1.56 fold enrichment (6-mer frequency, TF over GST control)"
AACAGG,"1.2 fold enrichment (6-mer frequency, TF over GST control)","1.16 fold enrichment (6-mer frequency, TF over GST control)","1.13 fold enrichment (6-mer frequency, TF over GST control)","1.23 fold enrichment (6-mer frequency, TF over GST control)","1.08 fold enrichment (6-mer frequency, TF over GST control)","1.18 fold enrichment (6-mer frequency, TF over GST control)","1.43 fold enrichment (6-mer frequency, TF over GST control)","1.16 fold enrichment (6-mer frequency, TF over GST control)","1.11 fold enrichment (6-mer frequency, TF over GST control)"
